# Measured values as given in the supplement of paper PMC6555819.
# Assays:
# Assay in all cases: PBM binding z-score (relative to random genomic background probes); higher = stronger binding; sequences stand for … in GC…GCGATTGACAGCGTAGAATGAAGG
# [1] = tested on: PPARg:RXRa DBDmut IVT, anti-RXR (DBD mutation: RXRa K156A/R161A, NR concentration 270 nM, RXRa partner concentration 90 nM)
# How it was run: (§1)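 Custom Agilent 4×180K protein-binding microarrays carried double-stranded probes. Their 34-nt variable regions held direct-repeat seeds, single-nucleotide variants, half-site ablations and random human genomic background sequences. Arrays were incubated 1 h with ligand-free nuclear receptor dimers in PBS pH 7.4, 2% milk, 0.02% Triton X-100, 1 mM DTT, 0.2 mg/mL BSA and 0.4 mg/ml salmon testes DNA. Antibodies against each partner (one per run) detected binding, and scanned fluorescence was regression-normalized. Binding z-scores use random background probes as reference.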
# [2] = tested on: PPARg:RXRa IVT, anti-PPARg (NR concentration 270 nM, RXRa partner concentration 90 nM)
# How it was run: as §1
# [3] = tested on: PPARg DBDmut:RXRa IVT, anti-PPARg (DBD mutation: PPARg1 K132A/R137A, NR concentration 270 nM, RXRa partner concentration 90 nM)
# How it was run: as §1
# [4] = tested on: PPARg DBDmut IVT, anti-PPARg (DBD mutation: PPARg1 K132A/R137A, NR concentration 270 nM)
# How it was run: as §1
# [5] = tested on: PPARg homodimer (NR concentration 180 nM)
# How it was run: as §1
# [6] = tested on: PXR:RXRa (NR concentration 270 nM, RXRa partner concentration 90 nM)
# How it was run: as §1
# [7] = tested on: PXR homodimer (NR concentration 270 nM)
# How it was run: as §1
# [8] = tested on: RARa:RXR (NR concentration 270 nM, RXRa partner concentration 90 nM)
# How it was run: as §1
# [9] = tested on: RARa homodimer (NR concentration 270 nM)
# How it was run: as §1
# [10] = tested on: RARb:RXRa (NR concentration 270 nM, RXRa partner concentration 90 nM)
# How it was run: as §1
# [11] = tested on: RARb homodimer (NR concentration 270 nM)
# How it was run: as §1
# [12] = tested on: RARg:RXRa (NR concentration 270 nM, RXRa partner concentration 90 nM)
# How it was run: as §1
# [13] = tested on: RARg homodimer (NR concentration 270 nM)
# How it was run: as §1
# [14] = tested on: RXRa DBDmut IVT, anti-RXR (DBD mutation: RXRa K156A/R161A, NR concentration 90 nM)
# How it was run: as §1
# [15] = tested on: RXRa homodimer (NR concentration 180 nM)
# How it was run: as §1
# [16] = tested on: THRa:RXRa (NR concentration 90 nM, RXRa partner concentration 90 nM)
# How it was run: as §1
# [17] = tested on: THRa homodimer (NR concentration 90 nM)
# How it was run: as §1
# [18] = tested on: VDR homodimer (NR concentration 270 nM)
# How it was run: as §1
Sequence,PBM binding z-score [1],PBM binding z-score [2],PBM binding z-score [3],PBM binding z-score [4],PBM binding z-score [5],PBM binding z-score [6],PBM binding z-score [7],PBM binding z-score [8],PBM binding z-score [9],PBM binding z-score [10],PBM binding z-score [11],PBM binding z-score [12],PBM binding z-score [13],PBM binding z-score [14],PBM binding z-score [15],PBM binding z-score [16],PBM binding z-score [17],PBM binding z-score [18]
CCGACTGGAGCATAAGGTTACCATAAGCCAGCCC,0.771,0.172,-0.467,-1.49,-0.0887,0.241,-0.0972,1.11,0.0423,0.916,1.28,0.447,0.266,0.0357,0.901,1.96,1.77,0.144
GCTAGCAGGCCATTTCGGTCACTCAATGACGGGC,0.656,0.325,-0.625,-0.867,-0.364,-0.577,-0.577,-0.28,-1.42,1.07,1.03,0.276,0.793,0.0509,-0.116,0.245,-0.53,-0.487
ACTAGCAGGCCAAGGGTCGCTCAAGATTAGTCCG,0.554,1.95,-0.249,-1.1,0.333,0.247,-0.683,0.951,-0.617,1.35,0.923,1.12,0.872,-0.27,1.13,0.795,-0.633,-0.246
CCTAGTTGGTCAAGGCCACACACGCTATAGGTAC,1.25,1.16,0.294,0.121,1,0.291,1.6,0.34,0.796,1.76,1.52,0.785,1.19,0.685,0.442,1.07,1.18,0.836
CGAACTAGGTCAAGGACAGCGAATCTCCGCACGC,7.76,8.26,2.54,2.03,1.63,1.06,0.0262,1.9,0.554,3.81,3.31,3.9,4.6,1.5,2.63,3.17,2.2,0.441
ATCTCTAGGTAAAGATAGTTCAGTGCATGCAAAT,2.3,1.49,1.11,1.06,0.899,1.1,1.29,0.26,0.906,0.853,1.11,0.406,0.733,-0.0342,0.191,0.926,0.229,1.15
CCAACTAGGTCACGAAAGGTCAAAGTCGAATGAC,8.35,8.54,1.23,0.869,6.09,7.02,3.52,7.39,3.62,5.63,6.02,8.03,8.57,2.76,8.76,5.44,2.87,3.88
ACAGAAAGGTGAGTGAAGGTAACTCAGCTGGACG,1.69,1.91,0.587,-0.401,0.248,0.345,-0.335,0.81,0.239,2.47,1.15,1.58,1.59,-0.371,1.28,2.58,-0.361,-0.509
ACTAGTTGGTCAGCTGAGGACACACACAATTCGG,0.766,1,0.592,0.377,0.0418,1.38,0.241,1.05,0.18,1.52,1.64,1.18,1.82,0.558,0.282,4.7,4.2,0.259
TTACCAAGGTGAGCTGTGGTCGTTGATCCAACTC,1.27,1.57,0.175,0.327,-0.41,0.219,-0.79,-0.0403,-0.989,1.04,0.173,0.108,-0.154,-0.592,0.152,1.78,-0.136,-0.783
ACTTGCAGGCCAAGGGTCACTCAAGATTAGTCCG,2.34,4.29,0.459,-0.141,1.94,3.22,0.0748,3.99,0.96,3.6,4.01,4.38,3.9,0.954,4.47,2.89,0.244,1.36
GCTGCTAGGTCAATTGATGGTCAGCTAAAGCTCG,4.15,3.1,-0.948,0.185,0.889,0.861,-0.942,1.75,-0.705,3.59,2.95,4.28,4.03,1.37,1.95,2.22,-0.157,-0.476
CCTCACGGGTCACTCCAGGTTATAGCATCGGAGT,0.962,1.92,-0.553,-0.76,1.7,4.86,0.245,3.93,0.83,3.69,3.09,4.28,4.2,1.49,4.07,4.79,0.721,1.94
CGTCAAAGTTTAACTAAGGTAACGTAAAGCACGC,0.271,1.32,0.6,1.17,0.901,1.45,0.928,1.55,0.858,2.44,1.7,1.51,1.92,1.68,0.784,4.66,1.99,0.79
CCTAGTTGGTCAAGGTCACTCACGCTATAGGTAC,2.34,3.16,0.496,1.05,3.66,3.73,2.8,3.58,2.53,4,4.26,4.06,4.75,2.1,3.76,3.83,3.83,3.53
